This note sets out measurements from the supplement of paper PMC5940239.

Each structure is given as a SMILES string.

For this test, the system named is Madurella mycetomatis MM55. The experiment in a line: IC90; higher = less potent. Conditions: 7 days.
Take `O=C(NCCc1ccccc1)c1cc(-c2cccnc2)cnc1NCC1CC1`: the concentration for an effect of 90% (IC90) came to 92.4 µM.

`FC(F)(F)c1cc(NCCc2ccccc2)nc(-c2ccccn2)n1` came in with a 90% effect concentration (IC90) of 91.1 µM. Take `COc1ccc(CCN2CCC(NCc3cccc(N(C)C)c3)CC2)cc1`: the IC90 was 51.7 µM. With `CC(C)(C)c1ccc(N[C@@H]2CCCC[C@H]2NC(=O)c2ccco2)cc1` the figure was 89.7 µM. As for `CCCCCCCCCCCCCCCCOP(=O)([O-])OCC[N+](C)(C)C`, the IC90 was found to be 90.8 µM. With `O=C(Nc1nc(-c2ccccn2)cs1)c1cncn1-c1ccccc1` the figure was 40.8 µM.

Turning to `O=C(Nc1nnc(-c2ccc(Cl)s2)o1)c1ccc(Cl)s1`, the concentration for an effect of 90% (IC90) amounted to 93.7 µM. With `N=C(N)c1ccc(-c2cc(-c3ccccc3)on2)cc1` the figure was 90.2 µM; with `CC(c1cc(Cl)cc(Cl)c1)N(C)c1ncc2c(N)nc(N)nc2n1` (stereo not drawn), 90.7 µM; with `CN1CCC(NCc2cccc(-c3ccc(S(=O)(=O)NCc4ccccc4)cc3)c2)CC1`, 92 µM. `O=C(c1ccco1)N(CCCn1ccnc1)c1nc2c(Cl)cccc2s1` yielded an IC90 of 94 µM. With `CN1CCN(CCCOc2ncc(Nc3ncc(-c4ccc(C(F)(F)F)c(F)c4)nc3C(N)=O)cn2)CC1` the figure was 85.2 µM; with `O=C(NC1CC1)c1ccc(N2CCOc3ccc(Cl)cc32)s1`, 51.8 µM. With `COc1ccc(-c2cnc3ccc(N4CCCC4)nn23)cc1OC` the figure was 92.7 µM; with `CN1CCC(c2cc(-c3ccncc3)c(-c3ccc(F)cc3)[nH]2)CC1`, 91.6 µM; with `COc1cccc(-c2cc3c(Nc4cccnc4)nccc3[nH]2)c1`, 92.5 µM. `Cc1ccc2c(c1C)NC(=O)C21NN=C(c2ccccc2)S1` (stereo not drawn) gave a concentration for an effect of 90% (IC90) of 61.2 µM. As for `COc1ccccc1CNC(=O)c1cc(C2CC2)nc2c1cnn2C(C)C`, the IC90 came to 88.8 µM.
